{"source": "PubChem BioAssay AID1209", "about": "(Sanford-Burnham Center for Chemical Genomics, 2008)", "note": "Hit rate of the full screen: of about 190,000 compounds, about 810 (0.43%) were called active. No stated cut-off is given here; in the data, active means inhibition above about 50%; inactive means the rest. This excerpt belongs to a sample that is enriched for actives.", "data": [{"biological_target": "Mannose-6-phosphate isomerase (Homo sapiens) (UniProt P34949)", "sequence (P34949 whole entry, looked up)": "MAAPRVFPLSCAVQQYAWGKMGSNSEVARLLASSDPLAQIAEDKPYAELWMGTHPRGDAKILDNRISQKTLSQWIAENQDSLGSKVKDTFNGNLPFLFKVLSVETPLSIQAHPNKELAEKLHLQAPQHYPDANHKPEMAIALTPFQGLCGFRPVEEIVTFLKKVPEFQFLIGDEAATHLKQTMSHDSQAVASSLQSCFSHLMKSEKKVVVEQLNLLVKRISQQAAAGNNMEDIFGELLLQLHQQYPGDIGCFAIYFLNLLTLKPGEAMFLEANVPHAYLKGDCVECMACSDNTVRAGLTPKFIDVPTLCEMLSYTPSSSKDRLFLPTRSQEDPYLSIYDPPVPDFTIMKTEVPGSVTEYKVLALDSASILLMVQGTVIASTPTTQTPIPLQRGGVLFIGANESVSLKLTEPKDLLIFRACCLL", "assay": "MPI enzyme activity inhibition – biochemical, fluorescence intensity, coupled assay, primary screen (AID 1209);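 further: plate controls were DMSO vehicle for no effect and wells lacking substrate for full effect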", "settings": "purified PMI enzyme, at 20 µM, stronger effect = higher value", "values": [{"smiles": "O=C(O)c1cccnc1SC1CC(=O)N(CCc2ccccc2)C1=O", "note": "(stereo not given)", "inhibition": "3.4% (inactive)"}, {"smiles": "CN1CCc2c(C#N)c(N3CCCCC3)nc(NCc3ccccc3)c2C1", "inhibition": "26.6% (inactive)"}, {"smiles": "COc1ccccc1C(=O)Nc1ccc(N2CCCCC2)cc1", "inhibition": "-4.3% (inactive)"}, {"smiles": "Fc1ccc(N=c2ssnc2Cl)c(F)c1", "inhibition": "80.9% (active)"}, {"smiles": "Cc1ccc2[nH]c(=O)c(C(c3nnnn3C3CCCC3)N3CCCc4ccccc43)cc2c1", "note": "(stereo not given)", "inhibition": "57.3% (active)"}, {"smiles": "CC(=O)c1cc2c(O)c(O)ccc2o1", "inhibition": "81.1% (active)"}, {"smiles": "CCOC(=O)c1c(N)sc(C(=O)N(C)C)c1C", "inhibition": "-5% (inactive)"}, {"smiles": "Cc1snc(SCC(=O)c2ccc(F)cc2)c1C#N", "inhibition": "-11.6% (inactive)"}, {"smiles": "CC1(c2ccccc2)NC(=O)N(CC(=O)Nc2cc(S(=O)(=O)N3CCOCC3)ccc2Cl)C1=O", "note": "(stereo not given)", "inhibition": "1.7% (inactive)"}, {"smiles": "O=C(CSc1ccc(-c2ccccn2)nn1)c1ccccc1", "inhibition": "-14.4% (inactive)"}, {"smiles": "Cc1c(Cc2ccccc2)c(=O)oc2c(CN(C)C)c(O)c(Cl)cc12", "inhibition": "1.2% (inactive)"}, {"smiles": "Cc1ccc(C)c(NC(=S)N(Cc2ccc(Cl)cc2)Cc2ccc(C(=O)O)cc2)c1", "inhibition": "-4.3% (inactive)"}, {"smiles": "CC(NC(=O)c1sc2ccccc2c1Cl)C1CCCO1", "note": "(stereo not given)", "inhibition": "6.7% (inactive)"}, {"smiles": "O=C(Nc1ccc(N=Nc2ccccc2)cc1)c1ccc(Cl)cc1Cl", "inhibition": "57.5% (active)"}, {"smiles": "O=c1c(-c2ccccc2)c(O)nc2ccccn12", "inhibition": "4.9% (inactive)"}, {"smiles": "CCN(CC)CCCOC(=O)C1(c2ccccc2)CCCC1", "inhibition": "-3.2% (inactive)"}, {"smiles": "COc1ccc(OC)c(C2CC(=O)N3CN(c4cccc(Cl)c4C)CSC3=C2C#N)c1", "note": "(stereo not given)", "inhibition": "46.9% (inactive)"}, {"smiles": "O=C(NC1CCCCC1)C(=S)N1CCOCC1", "inhibition": "10.9% (inactive)"}, {"smiles": "Cc1ccc(-c2nc3ccccc3c(=O)n2NC(=S)N(C)C)cc1", "inhibition": "16.6% (inactive)"}, {"smiles": "O=C(CCc1ccccc1)NC(=S)NCc1ccco1", "inhibition": "7.5% (inactive)"}, {"smiles": "CN1CCN(NC(=S)Nc2ccc(OC(F)F)cc2)CC1", "inhibition": "-15.1% (inactive)"}, {"smiles": "O=C(CC1CCCCC1)OCn1nnc2ccccc2c1=O", "inhibition": "-0.7% (inactive)"}, {"smiles": "COc1ccc(Nc2nc(N)nc(CSC(=S)N3CCOCC3)n2)cc1", "inhibition": "-8.7% (inactive)"}, {"smiles": "Cc1c(Br)c([N+](=O)[O-])nn1CC(=O)NCc1ccccc1", "inhibition": "1.2% (inactive)"}, {"smiles": "CC(=O)N1c2ccccc2C(C)(C)C2CCC(C)CC21", "note": "(stereo not given)", "inhibition": "0.8% (inactive)"}, {"smiles": "O=C1C2C3C=CC(CNS(=O)(=O)c4ccccc4[N+](=O)[O-])(O3)C2C(=O)N1c1ccccc1", "note": "(stereo not given)", "inhibition": "-34.8% (inactive)"}, {"smiles": "CN(Cc1nc2ccccc2c(=O)[nH]1)CC(O)COCc1ccco1", "note": "(stereo not given)", "inhibition": "11.4% (inactive)"}, {"smiles": "COc1cc(OC)c(C2CC(=O)N3CN(C)CSC3=C2C#N)cc1OC", "note": "(stereo not given)", "inhibition": "59.9% (active)"}, {"smiles": "CCn1ncc(C2=NOC(C(=O)Nc3cccc(O)c3)C2)c1C", "note": "(stereo not given)", "inhibition": "-18.7% (inactive)"}, {"smiles": "O=c1c(-c2ccc(O)cc2)coc2cc(OC3OC(CO)C(O)C(O)C3O)cc(O)c12", "note": "(stereo not given)", "inhibition": "-6.4% (inactive)"}, {"smiles": "Cc1ccc(C)c(N2CCN(C(c3ccc(N(C)C)cc3)c3nnnn3C(C)(C)C)CC2)c1", "note": "(stereo not given)", "inhibition": "12.6% (inactive)"}, {"smiles": "CCN1/C(=C/c2cc[n+](C)cc2)C=Cc2cc(C)ccc21", "inhibition": "46.3% (inactive)"}, {"smiles": "CCCCCCn1c(SCC(=O)OC)nc2c1c(=O)[nH]c(=O)n2C", "inhibition": "54% (active)"}, {"smiles": "O=[N+]([O-])c1ccc(Sc2n[nH]c(-c3ccncc3)n2)nc1", "inhibition": "60.8% (active)"}, {"smiles": "CC1=Nc2cccc3cccc(c23)N1C", "inhibition": "25.2% (inactive)"}, {"smiles": "C#CCOCCOCCOCCNc1nc(N2CCN(C(=O)[C@H]([C@@H](C)CC)n3cc(CCCN=C(N)N)nn3)CC2)nc(N2CCN(C(=O)[C@H](C)n3cc(CCCN=C(N)N)nn3)CC2)n1", "inhibition": "-22.8% (inactive)"}, {"smiles": "O=C(CS(=O)(=O)c1cn(Cc2cccc(F)c2)c2ccccc12)N1CCOCC1", "inhibition": "5.3% (inactive)"}, {"smiles": "O=c1c(-c2ccc(O)cc2)coc2cc(OC3OC(CO)C(O)C(O)C3O)ccc12", "note": "(stereo not given)", "inhibition": "-7.2% (inactive)"}, {"smiles": "COc1cc2nc(CN(C)Cc3ccc(Cl)cc3)[nH]c(=O)c2cc1OC", "inhibition": "5.6% (inactive)"}, {"smiles": "Oc1cccc(NC(=S)Nc2cccnc2)c1", "inhibition": "14.8% (inactive)"}, {"smiles": "Cc1ccc(-n2nc3c4c(cccc4c2=O)-c2ccccc2-3)cc1", "inhibition": "14.2% (inactive)"}, {"smiles": "O=C(COC(=O)c1cc(Cl)cc(Cl)c1)NCCN1C(=O)CSC1=O", "inhibition": "55.7% (active)"}, {"smiles": "Cc1cc(C)n(C(=O)c2ccncc2)n1", "inhibition": "6.1% (inactive)"}, {"smiles": "Cc1cccnc1Nc1nc(-c2ccc(O)cc2O)cs1", "inhibition": "10.6% (inactive)"}, {"smiles": "CCN1CCN(c2nc3ccccc3nc2C(C#N)C(=O)OCc2ccccc2)CC1", "note": "(stereo not given)", "inhibition": "8.9% (inactive)"}, {"smiles": "CCCC[n+]1c(C)sc2ccc(C)cc21", "inhibition": "61.6% (active)"}, {"smiles": "CCC(C)(C)NC(=O)CN(Cc1ccc2c(c1)OCO2)C(=O)CCC(=O)Nc1nccs1", "inhibition": "-5% (inactive)"}, {"smiles": "NC(=O)c1ccsc1NC(=O)CSc1nnc(Nc2ccccc2)s1", "inhibition": "0.1% (inactive)"}, {"smiles": "COc1ccc(OC)c2c(C)cc(NCCN3CCOCC3)nc12", "inhibition": "11.7% (inactive)"}, {"smiles": "CC(C)(C)NC(=O)CN(Cc1cccs1)C(=O)CNS(=O)(=O)c1ccccc1", "inhibition": "-0.6% (inactive)"}, {"smiles": "COC(=O)/C=C1\\SC(=NC(=O)c2ccc(C)cc2)NC1=O", "inhibition": "3.6% (inactive)"}, {"smiles": "CC(C)C(=O)Nc1cccc(C(=O)N2CCCCC2C)c1", "note": "(stereo not given)", "inhibition": "15.5% (inactive)"}, {"smiles": "COc1cc(C(=O)Nc2ccc(C(C)=O)cc2)c(Br)c(OC)c1OC", "inhibition": "2.4% (inactive)"}, {"smiles": "COC(=O)c1nc(-c2ccccc2)oc1N1CCOCC1", "inhibition": "-4.7% (inactive)"}, {"smiles": "O=C(c1ccccc1)C(C(=O)N1CCc2ccccc2C1)n1ccccc1=O", "note": "(stereo not given)", "inhibition": "8.6% (inactive)"}, {"smiles": "COC(=O)c1ccc2c(=O)n(-c3ccccc3F)c(=S)[nH]c2c1", "inhibition": "-15.3% (inactive)"}, {"smiles": "O=C1NC(=S)S/C1=C/c1ccc(N2CCOCC2)o1", "inhibition": "-25.3% (inactive)"}, {"smiles": "Cc1sc(NC(=O)COc2ccccc2)c(C#N)c1C", "inhibition": "58.3% (active)"}, {"smiles": "O=C(O)/C=C/C(=O)Nc1ccccc1C(=O)OCC(=O)c1ccc2c(c1)OCCO2", "inhibition": "108% (active)"}, {"smiles": "CC(C)NC(=O)C1CCN(Cc2cnn(-c3ccccc3)c2-n2cccc2)CC1", "inhibition": "-1.9% (inactive)"}, {"smiles": "N#CCc1c(C#N)c(N)nc(N2CCN(c3ccc(F)cc3)CC2)c1C#N", "inhibition": "2.2% (inactive)"}, {"smiles": "Cc1ccc(NCc2ccc(O)c3ncccc23)cc1", "inhibition": "50.8% (active)"}, {"smiles": "O=C(c1cc2nc(-c3ccco3)cc(C(F)(F)F)n2n1)N1CCCCCC1", "inhibition": "-12.3% (inactive)"}, {"smiles": "COc1ccc(NS(=O)(=O)c2cc(NC(=O)c3ccc(F)cc3)ccc2OC)cc1", "inhibition": "14.1% (inactive)"}, {"smiles": "COC1OC(COC(=O)CNC(=O)OC(C)(C)C)C(O)C(O)C1O", "note": "(stereo not given)", "inhibition": "-0.1% (inactive)"}, {"smiles": "COc1ccc(-c2nc(SC(CC(=O)NCCN3CCOCC3)c3cccs3)n[nH]2)cc1", "note": "(stereo not given)", "inhibition": "2.7% (inactive)"}, {"smiles": "Cc1cc(C)c(C(=O)COC(=O)Cn2cnnn2)cc1C", "inhibition": "-10.7% (inactive)"}, {"smiles": "CCOc1ccc(S(=O)(=O)Nc2ccc(O)c(Sc3ncn[nH]3)c2)cc1", "inhibition": "3.2% (inactive)"}, {"smiles": "Fc1ccc(-c2nnc3sc(C4COc5ccccc5O4)nn23)cc1", "note": "(stereo not given)", "inhibition": "0.9% (inactive)"}, {"smiles": "Cc1oc2c(c1C(=O)c1ccccc1)C(=O)C(=O)c1ccccc1-2", "inhibition": "73.6% (active)"}, {"smiles": "COc1ccc(/C=N/Nc2cc(OC)ncn2)cc1", "inhibition": "14.3% (inactive)"}, {"smiles": "O=S(=O)(c1ccc(Br)s1)N1CCC(Cc2ccccc2)CC1", "inhibition": "1.1% (inactive)"}, {"smiles": "Cc1ccc(NCc2ccccc2O)c(C)c1", "inhibition": "2.8% (inactive)"}, {"smiles": "CCOC(=O)CN1CCc2c(C)nc3c(-c4ccc(OC)c(OC)c4)cnn3c21", "inhibition": "20.1% (inactive)"}, {"smiles": "[O-][N+]1=c2ccc(Nc3ccccc3)cc2=NC12CCCCC2", "inhibition": "79.7% (active)"}, {"smiles": "COCCn1c(Cc2ccccc2)nnc1SCC(=O)Nc1cc(C)on1", "inhibition": "3.8% (inactive)"}, {"smiles": "COc1ccc(C(=O)c2coc(-c3ccccc3C(=O)O)c2C(=O)O)cc1", "inhibition": "-8.2% (inactive)"}, {"smiles": "O=C(CSc1ccccc1)Nc1nnc(COc2ccc(Cl)cc2)s1", "inhibition": "71.7% (active)"}, {"smiles": "COc1ccc(S(=O)(=O)Nc2cc(Sc3ncn[nH]3)c(O)c3ccccc23)cc1", "inhibition": "98.7% (active)"}, {"smiles": "CCCC(=O)N(c1ccc2oc(=O)sc2c1)S(=O)(=O)c1cccs1", "inhibition": "3.6% (inactive)"}, {"smiles": "Cc1ccc(Nc2nc(=O)c3cccnc3s2)cc1", "inhibition": "1.7% (inactive)"}, {"smiles": "COc1ccc(/C(O)=C2\\C(=O)C(=O)N(CCN(C)C)C2c2cc(OC)c(OC)c(OC)c2)c(C)c1", "note": "(stereo not given)", "inhibition": "-21.3% (inactive)"}, {"smiles": "Oc1ccc(C=Nc2cccc3ncccc23)c(O)c1", "inhibition": "46.8% (inactive)"}, {"smiles": "Cc1ccc(Nc2nnns2)cc1C", "inhibition": "47.5% (inactive)"}, {"smiles": "Nc1ccc2nn(-c3cccc4ccccc34)nc2c1", "inhibition": "42.9% (inactive)"}, {"smiles": "C/C(=N/NC(=O)c1cc(O)c(O)c(O)c1)c1ccc([N+](=O)[O-])cc1", "inhibition": "64.5% (active)"}, {"smiles": "CSc1nccc(Oc2cccc(C#N)c2)n1", "inhibition": "-4.1% (inactive)"}, {"smiles": "CCCN1CCCc2ccccc21", "inhibition": "-40.1% (inactive)"}, {"smiles": "C/C(CC(=O)N1CCN(C=O)CC1)=N\\NC(=O)c1ccc(Cl)cc1", "inhibition": "-0.6% (inactive)"}, {"smiles": "COCc1[nH]nc2c1C(c1cc(OC)c(O)c(OC)c1)C(C#N)=C(N)O2", "note": "(stereo not given)", "inhibition": "53.8% (active)"}, {"smiles": "Cc1cc(=O)n2ccsc2n1", "inhibition": "7.1% (inactive)"}, {"smiles": "COc1ccc2nc(C(C)O)[nH]c2c1", "note": "(stereo not given)", "inhibition": "5.1% (inactive)"}, {"smiles": "C[N+]1(CC#CC(O)(c2ccccc2)c2ccccc2)CCCC1", "inhibition": "21.6% (inactive)"}, {"smiles": "O=c1cnnc(Nc2cccc(C(F)(F)F)c2)[nH]1", "inhibition": "-10.6% (inactive)"}, {"smiles": "Cc1ccc(S(=O)(=O)CCC(=O)Nc2ccc(F)cc2)cc1", "inhibition": "6.5% (inactive)"}, {"smiles": "CCN(CC)Cc1cc(NC2=NS(=O)(=O)c3ccccc32)ccc1OC(=O)c1ccccc1", "inhibition": "-5.8% (inactive)"}, {"smiles": "CCOc1ccc(NC(=S)Nc2ccc3nsnc3c2)cc1", "inhibition": "46.4% (inactive)"}, {"smiles": "CN(CCO)c1nc(N)c2c(N)nc3c(c2c1C#N)CC(=O)N3C1CCCC1", "inhibition": "64% (active)"}, {"smiles": "COc1ccc(OC)c(C2CC(=O)N3CN(c4cccc(Cl)c4)CSC3=C2C#N)c1", "note": "(stereo not given)", "inhibition": "16.5% (inactive)"}, {"smiles": "CCC(NC(C)C)C(O)c1ccc(O)c(O)c1", "note": "(stereo not given)", "inhibition": "57.9% (active)"}, {"smiles": "COc1ccc(CC(=O)NCc2ccc3c(c2)cc(C)n3C)cc1OC", "inhibition": "6.1% (inactive)"}, {"smiles": "CC(=O)N(NC(=O)c1ccc(C)cc1)C1CC(=O)N(c2ccccc2Cl)C1=O", "note": "(stereo not given)", "inhibition": "-5.8% (inactive)"}, {"smiles": "C=CCOc1ccc(CNc2ccc3[nH]c(=O)[nH]c3c2)cc1OC", "inhibition": "81.1% (active)"}, {"smiles": "Cc1ccc(O)c(/C=N/NC(=O)c2[nH]ncc2Br)c1", "inhibition": "-11.3% (inactive)"}, {"smiles": "CCN(CC)S(=O)(=O)c1ccc(C(=O)NCc2n[nH]c(=S)n2Cc2ccccc2)cc1", "inhibition": "10.2% (inactive)"}]}]}
